Source: PubChem (National Center for Advancing Translational Sciences (NCATS))
RORg inh: inhibitors of mouse ROR gamma transcriptional activity; P51450; Drosophila S2 Gal4-RORgamma UAS-luciferase reporter, 20 h; Potency, µM (doses to about 53.6 µM), most hits filed as inhibitors; actives 5.4% (n = 310,000); AID 2551; note: nearly all actives have a fitted effect of over 60% in size
Target sequence (P51450 whole entry, looked up, the tested form may be a part): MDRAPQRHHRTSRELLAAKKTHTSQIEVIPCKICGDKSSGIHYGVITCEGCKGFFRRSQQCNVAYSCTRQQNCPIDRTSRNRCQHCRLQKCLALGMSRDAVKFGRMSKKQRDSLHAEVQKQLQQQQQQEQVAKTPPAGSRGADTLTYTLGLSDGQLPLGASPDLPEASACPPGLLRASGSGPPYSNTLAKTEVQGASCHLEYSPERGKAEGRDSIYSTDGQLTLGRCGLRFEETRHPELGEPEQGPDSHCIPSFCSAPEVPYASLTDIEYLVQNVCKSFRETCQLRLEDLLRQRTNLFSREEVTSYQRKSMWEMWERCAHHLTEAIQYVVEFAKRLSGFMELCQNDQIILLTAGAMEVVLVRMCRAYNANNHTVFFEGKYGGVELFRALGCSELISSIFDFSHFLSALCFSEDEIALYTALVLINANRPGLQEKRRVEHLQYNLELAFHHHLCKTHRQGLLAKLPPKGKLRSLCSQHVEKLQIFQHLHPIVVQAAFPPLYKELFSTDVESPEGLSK
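In this cell-based reporter format, copper sulfate (700 uM final) drives Gal4–ROR gamma fusion expression from a metallothionein promoter in Drosophila Schneider cells; compounds preincubated 1 hr, reporter read after 20 hr at ambient temperature.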
Tau fluor counter: counter-screen for tau fibril formation inhibitors; AID 1463; Potency, µM (titrated, usually from 57.7 µM); tau K18 P301L Alexa594 fluorescence, heparin fibrillization; actives 0.93% (n = 280,000); note: nearly all actives have a fitted effect of over 55% in size
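Human K18 P301L tau (15 uM unlabeled plus 0.24 uM Alexa 594-labeled, final) in 100 mM sodium acetate pH 7 was mixed with compound and 20 uM heparin and incubated 6 hr at 37 C.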
VP16 counter: Gal4-VP16 reporter inhibition counter-screen | Drosophila S2 Gal4-VP16 UAS-luciferase, luminescence, 20 h | Potency, µM (series often up to 53.6 µM), most hits filed as inhibitors | AID 2546 | actives 3.5% (n = 310,000);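 note: Gal4-VP16 expression switched on by copper sulfate through the metallothionein promoter; nearly all actives have a fitted effect of over 50% in size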
Tau FP inhib: inhibitors of human tau fibril formation. P10636. K18 P301L tau heparin fibrillization, Alexa594 FP, 6 h. actives 0.39% (n = 280,000). Potency, µM (titrated, usually from 57.7 µM), hits mostly inhibitors; note: nearly all actives have a fitted effect of over 55% in size
Target sequence (P10636 561-689 P618L limits assumed): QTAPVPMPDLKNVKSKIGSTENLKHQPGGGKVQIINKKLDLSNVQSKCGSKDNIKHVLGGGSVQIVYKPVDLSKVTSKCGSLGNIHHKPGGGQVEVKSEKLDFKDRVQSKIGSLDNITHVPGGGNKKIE
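FP of Alexa 594-tau after heparin (20 uM) induction. Substrate: human K18 P301L, 15 uM unlabeled, 0.24 uM labeled. Buffer 100 mM sodium acetate pH 7. 6 hr, 37 C.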
Tau fibril ThT: inhibitors of human tau fibril formation, thioflavin T binding. recombinant tau K18 P301L (four-repeat tau fragment), heparin-induced fibrillization, ThT fluorescence. actives 2.1% (n = 270,000). Potency, µM (titrated, usually from 57.4 µM), usual class: inhibitors. AID 1460; note: nearly all actives have a fitted effect of over 55% in size
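Heparin-induced fibrillization of the P301L-mutant K18 repeat-domain fragment of human tau was followed by ThT binding in quantitative high-throughput format.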
Each line names hits and unclear results; the compound was inactive in the other large screens; ! = not active in a repeat; [ ] = remark or other dose. This is a sample that favours compounds with a hit; in the whole collection about 7.3% have one here. Calls come from the whole dose curve; as a rule, active = well fitted curve in the direction sought with a large enough effect; inconclusive = small, poorly fitted or top-dose-only effect, or another doubt; inactive = no such curve, though single readings can be large; an effect the other way counts as inactive or inconclusive.

Cc1nn(C)c(C(=O)NNC(=S)NCC(C)C)c1Cl	RORg inh 3.2µM
CCNc1ncc2nc(-c3ccc(F)cc3)c(=O)n(C)c2n1	none (no result: Tau fluor counter, Tau FP inhib, Tau fibril ThT)
C=CCn1c(COc2ccccc2)nnc1SC(C)C(=O)N/N=C/c1cc(Cl)ccc1O (configuration not stated)	RORg inh 13µM, Tau fluor counter inconclusive, VP16 counter inconclusive
COc1ccc(NC(=O)C2CCCN2S(=O)(=O)c2ccc3nc(-c4ccccc4)[nH]c3c2)cc1 (configuration not stated)	none (no result: RORg inh, VP16 counter)
O=c1cc(-c2ccccc2Cl)oc2c(NS(=O)(=O)c3cc(Cl)cc(Cl)c3O)ccc(O)c12	RORg inh inconclusive, Tau fluor counter inconclusive, VP16 counter 5.01µM, Tau FP inhib 31.6µM, Tau fibril ThT 22.4µM
COC(=O)c1sccc1NC(=S)Nc1ccc(F)cc1	RORg inh 13µM, VP16 counter inconclusive
C=CCn1c(COc2ccc(Cl)cc2)nnc1SCC(=O)N/N=C/c1cccc(O)c1	none
Cc1cccc(N(C)C(=O)CN(C)S(=O)(=O)c2ccc3[nH]c4c(c3c2)CCCC4)c1	Tau fluor counter inconclusive (no result: RORg inh, VP16 counter)
COc1ccc2nc(NC(=O)c3cc(=O)c4ccccc4o3)sc2c1	Tau fibril ThT 0.891µM (no result: RORg inh, VP16 counter)
Cc1nc(N2CCCC2)c2c(C(=O)N3CCN(c4cccc(Cl)c4)CC3)c(C)oc2n1	none (no result: RORg inh, VP16 counter)
COc1cc(/C=N\Nc2nc(-c3ccc(C)cc3)c(NC(C)=O)s2)ccc1O	Tau fluor counter inconclusive, Tau fibril ThT inconclusive
O=C1c2ccccc2C(=O)N1OS(=O)(=O)c1ccccc1	RORg inh inconclusive, VP16 counter 15.8µM, Tau FP inhib inconclusive, Tau fibril ThT inconclusive
O=C(Cn1cnc2ccccc21)NCc1ccccc1	VP16 counter inconclusive
O=C(O)C1CC=CCC1C(=O)Nc1ccc2c(c1)CCC2 (configuration not stated)	none (no result: Tau fluor counter, Tau FP inhib, Tau fibril ThT)
O=C1Nc2ccc(I)cc2/C1=C/c1cc(Br)c(O)c(Br)c1	RORg inh inconclusive, Tau fluor counter 14µM![quencher], Tau FP inhib inconclusive, Tau fibril ThT 4µM
O=C1C2C3C=CC(C4CC34)C2C(=O)N1/N=C/c1ccc(-c2ccc([N+](=O)[O-])cc2)o1 (configuration not stated)	Tau fibril ThT inconclusive
O=C(Cc1cccs1)N/N=C/C=C/c1ccccc1	none
N#Cc1cccc(C(=O)OCC(=O)NCc2ccco2)c1	none (no result: Tau fluor counter, Tau FP inhib, Tau fibril ThT)
CCCOc1cc(C)nc(-c2ccccc2O)n1	Tau fluor counter inconclusive, Tau fibril ThT 15.8µM
CC(C)(C)C1CCc2c(sc(NC(=O)c3cc(C4CC4)on3)c2C#N)C1 (configuration not stated)	RORg inh 5.62µM, VP16 counter inconclusive, Tau fibril ThT inconclusive
CCc1ccccc1NC(=O)CN(c1cc(C(F)(F)F)ccc1Cl)S(=O)(=O)c1ccccc1	none (no result: RORg inh, VP16 counter)
CCOc1ccc(N(C)C(=O)c2oc(=O)c3ccccc3c2-c2ccccc2)cc1	none (no result: RORg inh, VP16 counter)
O=C(NCc1ccccc1)c1ccc2c(c1)OCCO2	RORg inh inconclusive
Cc1cnnc2ccc3c(no[n+]3[O-])c12	Tau fluor counter inconclusive
CC(C)C[C@@H](C(=O)N[C@@H](Cc1c[nH]c2ccccc12)C(N)=O)N1C[C@]2(CCCN2C(=O)[C@H](Cc2ccccc2)NC(=O)[C@H](Cc2ccccc2)NC(=O)[C@H](CCC(N)=O)NC(=O)[C@H](CCC(N)=O)NC(=O)[C@@H]2CCCN2C(=O)[C@H](CCCCN)NC(=O)[C@@H]2CCCN2C(=O)[C@@H](N)CCCNC(=N)N)CC1=O	none (no result: Tau fluor counter, Tau FP inhib, Tau fibril ThT)
COc1ccc(C(=O)Nc2nnc(S(=O)(=O)N(C)Cc3ccc(F)cc3)s2)cc1OC	none (no result: Tau fluor counter, Tau FP inhib, Tau fibril ThT)
CCCCC[n+]1ccn(C2=C([O-])c3ccccc3C(=O)/C2=N\S(=O)(=O)c2ccc(Br)cc2)c1	Tau fluor counter inconclusive, Tau FP inhib inconclusive, Tau fibril ThT 11µM
COc1cccc2c(=O)cc(C)n(CC(=O)Nc3ccc(C)c(C)c3)c12	VP16 counter inconclusive
Cc1[nH]c2ccccc2c1/C=N/Nc1nc(Nc2ccc(F)cc2)nc(N2CCOCC2)n1	RORg inh 2.5µM, Tau fluor counter 32µM[quencher], VP16 counter 5.6µM, Tau FP inhib inconclusive, Tau fibril ThT 28µM
Nc1nnc(COc2ccc(Br)cc2Br)s1	none
Cc1ccc(N/C=C/C(=O)c2cccs2)cc1C	RORg inh 13µM, VP16 counter inconclusive, Tau fibril ThT inconclusive
Nc1nc(-c2ccccn2)nc(N)c1Cc1ccc(Cl)cc1Cl	RORg inh 4µM, VP16 counter 8.9µM, Tau FP inhib inconclusive
S=c1[nH]nc(COc2ccc3ccccc3c2)o1	RORg inh inconclusive, VP16 counter 4µM
COc1cnc(-c2ccccn2)nc1Sc1c(Cl)cccc1Cl	RORg inh 3.2µM, VP16 counter 10µM
COc1cc(OC)c([N+](=O)[O-])cc1/C=N/NC(=O)c1ccncc1	Tau fluor counter inconclusive, Tau FP inhib inconclusive, Tau fibril ThT 25µM
O=C(CSc1ccccc1)Nc1ccccc1C(=O)O	none
CCN(CC)c1ccc(/C=C/c2nc3ccccc3s2)cc1	RORg inh 1.6µM, Tau fluor counter inconclusive, VP16 counter 7.1µM, Tau fibril ThT inconclusive
Cc1ccc(CNC(=O)CS(=O)Cc2nc(-c3ccccc3C)oc2C)cc1 (configuration not stated)	RORg inh 11µM, Tau FP inhib inconclusive
COc1ccc(CNC(=O)CS(=O)Cc2nc(-c3ccc(C)cc3)oc2C)cc1 (configuration not stated)	RORg inh 13µM, Tau fibril ThT inconclusive
C/C(=N\NC(=O)C1CCCN(S(=O)(=O)c2ccccc2)C1)c1ccncc1 (configuration not stated)	none
O=C(NCCN1CCCC1)c1ccc(Br)cc1	none (no result: Tau fluor counter, Tau FP inhib, Tau fibril ThT)
COc1c(Br)cc(Br)cc1/C=N/NC(=O)c1ccncc1	RORg inh 14µM, Tau FP inhib inconclusive
COc1cc2[nH]c(=S)n(CC3CCCO3)c(=O)c2cc1OC (configuration not stated)	RORg inh inconclusive, VP16 counter inconclusive
CCOC(=O)C(C)Sc1nc(-c2ccccn2)ncc1OC (configuration not stated)	RORg inh 7.1µM, VP16 counter inconclusive
CCOc1ccc(C(Nc2cccnc2)c2cc(Cl)c3cccnc3c2O)cc1 (configuration not stated)	RORg inh 5.6µM, VP16 counter inconclusive
C/C(=N\NC(=S)NCCc1ccccc1)c1ccc(C#N)cc1	RORg inh 3.98µM, VP16 counter 8.91µM
Cc1onc(-c2ccccc2)c1-c1n[nH]c(=S)n1-c1ccccc1Cl	RORg inh 4.47µM, VP16 counter 15.8µM
CCOC(=O)c1c(C)[nH]c(C)c1S(=O)(=O)N(C)CC(=O)Nc1cc(Cl)ccc1C	none (no result: RORg inh, VP16 counter)
CC(C)(C)c1ccc(-c2csc(NNC3=NCCCCC3)n2)cc1	RORg inh 12.6µM, Tau fluor counter inconclusive, VP16 counter inconclusive, Tau FP inhib inconclusive, Tau fibril ThT 15.8µM
Cc1cccc(N2CCN(Cc3nnc(-c4ccccc4C)o3)CC2C)c1 (configuration not stated)	Tau fibril ThT inconclusive (no result: RORg inh, VP16 counter)
